Test results from the supplement of paper PMC4894684.
Where a name gives a salt, the structure may show the parent alone. ± gives the standard deviation of the averaged measurements.

system: Toxoplasma gondii RH (in HFF); assay: parasite growth relative to the screen mean (all compounds = 100%); higher = less inhibition of parasite growth; details: 5 µM; 72 h; oxygen 21 %
In short: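 Library compounds, held as 10 mM DMSO stocks, were pinned to 5 µM final onto confluent human foreskin fibroblasts in 96-well plates. The cells were infected within 2 h with RH β-Gal–GFP Toxoplasma (MOI 1:5), grown 72 h at 21% O2, and assayed for parasite number by CPRG β-Gal using in-plate standard curves. Growth is reported relative to the screen mean, in which all compounds = 100%, averaged over two screens, and CellTiter-Blue checked uninfected host-cell viability.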

First: CCCCN1CCC(CCC(=O)c2cc(Cl)c(N)cc2OC)CC1
Second: CCN1CCC[C@H]1CNC(=O)c1c(OC)ccc(Br)c1OC [Remoxipride hydrochloride]
The parasite growth of the first is lower: 67.2 ± 14% for the first, 113 ± 3.8% for the second.

Compared with `C[C@H](NC(=O)c1sccc1OCc1ccc(Cl)cc1)c1ccccc1`, `CC(C)NC[C@H](O)COc1cccc2ccccc12` [(S)-(-)-Propranolol hydrochloride] is higher in parasite growth: 38.7 ± 22% for the first, 81.8 ± 3.3% for the second.

`COC(=O)C1=C(C)NC(C)=C([N+](=O)[O-])[C@H]1c1ccccc1C(F)(F)F` and `COC(=O)C1=C(C)NC(C)=C([N+](=O)[O-])C1c1ccccc1C(F)(F)F` (racemic) are within error of each other in parasite growth: 153 ± 8.1% for the first, 167 ± 8.8% for the second.

Compared with `CCc1cc(-c2n[nH]c(C)c2-c2ccc3c(c2)OCCO3)c(O)cc1O`, `Cc1nnc(-c2ccc3occ(-c4ccc([S+](C)[O-])cc4)c3c2)o1` (stereo not drawn) is lower in parasite growth: 215 ± 12% for the first, 83.7 ± 4.5% for the second.

`CC(C)C1C2CCC(C2)C1N` (stereo not drawn) and `N[C@@H]1CCN(O)C1=O` are within error of each other in parasite growth: 118 ± 6.6% for the first, 97.4 ± 22% for the second.

Going from `NCCCCNCCCN` [Spermidine trihydrochloride] to `OCc1cc(C(O)CNCCCCCCOCCCCc2ccccc2)ccc1O` (stereo not drawn) [Salmeterol], the parasite growth falls from 90.6 ± 7.8% to 14.4 ± 11%.

`O=C(O)c1cccnc1C(=O)O` [Quinolinic acid] and `O=C(Nc1ccc(C(F)(F)F)cn1)N1CCN(c2ncccc2C(F)(F)F)CC1` are within error of each other in parasite growth: 125 ± 12% for the first, 135 ± 6.2% for the second.

First: CCCn1c(=O)[nH]c2nc(-c3ccc(S(=O)(=O)O)cc3)[nH]c2c1=O
Second: CCCn1c(=O)c2[nH]c(-c3ccccc3)nc2n(CCC)c1=O [1,3-Dipropyl-8-phenylxanthine]
The parasite growth of the first is higher: 112 ± 5.7% for the first, 47 ± 7.9% for the second.

`[O-][S+](c1ccccc1)c1ccc2nnnn2n1` (stereo not drawn) and `Cc1cccc(/C=C/c2ccccc2)n1` are within error of each other in parasite growth: 111.89 ± 0.016% for the first, 99.2 ± 63% for the second.

`O=C1C(=O)N(Cc2ccc(Cl)c(Cl)c2)c2ccccc21` [Apoptosis Activator 2] and `CN(C)c1ccc(/C=C2/C(=O)Nc3ccccc32)cc1` are within error of each other in parasite growth: 120 ± 3.4% for the first, 124 ± 26% for the second.

Going from `NC(=O)c1ccc2[nH]ccc2c1` to `O=C(O)/C=C/c1ccc(Cn2ccnc2)cc1` [Ozagrel hydrochloride], the parasite growth rises from 91.2 ± 12% to 119 ± 3.2%.

`c1ccc(CN(CC2=NCCN2)c2ccccc2)cc1` [Antazoline hydrochloride] and `Cc1scc2c1N(C(=O)CN1CCN(C)CC1)c1ccccc1NC2=O` [Telenzepine dihydrochloride] are within error of each other in parasite growth: 114 ± 25% for the first, 133 ± 26% for the second.

First: CC1(C)NC(=O)N(c2ccc([N+](=O)[O-])c(C(F)(F)F)c2)C1=O [Nilutamide]
Second: COc1cc2c(cc1C(F)(F)F)N(C(=O)Nc1cc(F)cc(-c3cccnc3)c1)CC2
The parasite growth of the first is higher: 150 ± 36% for the first, 29.9 ± 3.3% for the second.

First: Nc1nc(N)nc(-c2cc(Cl)ccc2Cl)n1 [Irsogladine maleate]
Second: Cc1c(C(=O)NN2CCCCC2)nn(-c2ccc(Cl)cc2Cl)c1-c1ccc(I)cc1
The parasite growth of the first is higher: 127 ± 27% for the first, 45.2 ± 3% for the second.

Compared with `CN(N=O)C(=O)N[C@@H](C=O)[C@@H](O)[C@H](O)[C@H](O)CO` [Streptozocin], `CC(C)NCC(O)c1ccc(NS(C)(=O)=O)cc1` (stereo not drawn) [Sotalol hydrochloride] is lower in parasite growth: 137 ± 5.8% for the first, 108 ± 6.9% for the second.

Compared with `CCCCC[C@H](O)/C=C/[C@H]1[C@H](O)CC(=O)[C@@H]1C/C=C\CCCC(=O)O` [Prostaglandin E2], `COCCCC/C(=N\OCCN)c1ccc(C(F)(F)F)cc1` [Fluvoxamine maleate] is lower in parasite growth: 122 ± 1.1% for the first, 49.7 ± 11% for the second.

Compared with `O=C(Nc1cccc2cccnc12)c1ccc(N2C(=O)[C@@H]3[C@H](C2=O)[C@@H]2C=C[C@H]3C2)cc1` [endo-IWR 1], `COc1ccc(NC(=O)c2ccc(-c3ccc(-c4noc(C)n4)cc3C)cc2)cc1N1CCN(C)CC1` is lower in parasite growth: 113 ± 21% for the first, < 0% for the second.

Going from `OC(CCCN1CCN(c2ncc(F)cn2)CC1)c1ccc(F)cc1` (stereo not drawn) to `COc1ccc(NS(=O)(=O)c2ccc(I)cc2)cc1N1CCN(C)CC1`, the parasite growth rises from 64.6 ± 30% to 122 ± 17%.

`COc1ccc(CCN(C)CCc2ccc(OC)c(OC)c2)cc1OC` [YS-035 hydrochloride] and `OCC1OC(n2cnc3c(NC4CCCC4)nc(Cl)nc32)C(O)C1O` (stereo not drawn) [2-Chloro-N6-cyclopentyladenosine] are within error of each other in parasite growth: 136 ± 23% for the first, 138 ± 11% for the second.
